# These entries were drawn from the full list.
# aSyn UTR act = Activators via SNCA 5'UTR binding, MLPCN. alpha-synuclein 5'UTR reporter, activators screen. activity score, % (tested at 7.5 µM), hits read low. actives 7.1% (n = 300,000); in the data active = activity score below about -60%
# * hit, by the source's call.
SMILES,aSyn UTR act
Cc1cccc(-c2noc(CN(C)C(=O)c3ccco3)n2)c1,-65*
O=C1CCN(Cc2ccccc2)CCN1CCSc1ccccc1,-78*
COCCCn1c(SCC(=O)Nc2ccc(C(C)=O)cc2)nc2ccccc2c1=O,-84*
COc1ccc(-c2nnc(-c3cccnc3)o2)cc1,-111*
Cc1ccccc1C(=O)Nc1nnc(SC(C)C)s1,-97*
O=C(Nc1ccc(NC(=O)c2cccs2)cc1Cl)c1ccco1,-154*
Brc1c(-c2ccccc2)nc2n1Cc1ccccc1-2,-146*
COc1ccc2cc(C(=O)N3CCc4ccccc43)[nH]c2c1,-122*
CC(C)(C)C1CCc2c(sc3c2C(=O)NC(c2ccco2)N3)C1 (stereo unspecified),-186*
Oc1ccc(-c2cnc3ccccc3n2)cc1,-72*
Cc1ccn2cc(-c3cnoc3C)nc2c1,-97*
O=C(CSc1nnc(-c2ccccc2)o1)N1CCCCC1,-74*
CS(=O)(=O)N1CCN(c2ccc(NC(=O)c3ccccc3)cc2)CC1,-123*
O=C(/C=C/c1ccc2c(c1)OCCO2)c1ccccc1,-137*
COc1ccc(-c2nnc(NC(=O)c3ccc(S(=O)(=O)N4CCCc5ccccc54)cc3)o2)cc1,69
CC(=O)Nc1ccc(N/C=C/C(=O)c2ccc(Br)cc2)cc1,-95*
O=C(Nc1cccc(-c2csc(Nc3ccc(Cl)cc3)n2)c1)c1cccc(C(F)(F)F)c1,-71*
COc1cccc(NC(=S)/C(=C(\[O-])c2ccc(OC(F)F)cc2)[n+]2ccccc2)c1,-66*
CC(=O)Nc1ccc(-c2csc(NCc3ccco3)n2)cc1,-138*
COc1ccc2nc(NC(=O)Nc3ccccc3OC)sc2c1,-89*
COc1ccc(-n2nc3cc(C)c(N)c(Br)c3n2)cc1,-89*
Cc1cccc(-c2nnc3n2N=C(c2ccccc2)CS3)c1,63
Cc1nc(NC(=O)c2cc3ccccc3o2)ccc1Br,-160*
Cc1cc(NS(=O)(=O)c2ccc(NC(=O)Nc3ccc4c(c3)OCO4)cc2)no1,-71*
Cc1ccc(-c2cc(C(=O)Nc3cc(C)ccc3C)[nH]n2)c(O)c1,-86*
SMILES,aSyn UTR act
CCOc1ccc(NCc2nnc(SCC(=O)Nc3cc(C)on3)n2-c2ccccc2OC)cc1,-101*
COc1cccc(N2CCN(c3ncnc4c3[nH]c3ccccc34)CC2C)c1 (stereo unspecified),-73*
O=C(Nc1ccccc1C(F)(F)F)c1cc(-c2ccccc2O)on1,-141*
CSc1cccc(NC(=O)c2ccco2)c1,-75*
CCOC(=O)c1ccc(Nc2ncccc2[N+](=O)[O-])cc1,-218*
COC(=O)CSc1nc2cc(C)ccc2cc1C#N,-189*
Cc1ccc(C(=O)Nc2ccc3c(c2)OCCO3)c(C)c1,73
Cc1nc2ccc(NC(=O)NCCCO)cc2s1,-64*
COCC1CCN(C(=O)c2ccc3oc(CCCc4ccccc4)nc3c2)C1 (stereo unspecified),-95*
CCC(C)NS(=O)(=O)c1ccc(NC(=O)C(Sc2ccccc2)c2ccccc2)cc1 (stereo unspecified),56
O=c1cc(-c2ccco2)oc2ccc(Cl)cc12,-96*
Cc1cc(C(=O)O/N=C(\N)c2ccncc2)ccc1[N+](=O)[O-],-124*
COc1ccc(NC(=O)c2ccc3nc[nH]c3c2)cc1,-81*
O=C(CCl)Nc1cccc(S(=O)(=O)NC2=NCCC2)c1,-180*
COc1ccc(/C=C/C(=O)NC(=S)Nc2ccccn2)cc1,-94*
O=c1c(C=NCc2ccccc2)c(NCc2ccccc2)nc2ccccn12,-66*
Cc1cc(C(=O)CSc2ncccn2)c(C)n1Cc1ccco1,-69*
CCOCCCNC(=O)/C(C#N)=C/c1cc(Br)c(O)c(Br)c1,-69*
O=C(Nc1ccccc1C(=O)N/N=C/c1ccncc1)c1ccccc1,-140*
CCOc1ccc2c(c1)C(C)=CC(C)(C)N2S(=O)(=O)c1ccc(C)cc1,103
CCOC(=O)c1sc(=NC(=O)c2cccc(OC)c2)n(C)c1C,-183*
O=C1/C(=C/c2ccc(N3CCOCC3)o2)SC(=Nc2ccccc2)N1CCc1c[nH]c2ccccc12,-121*
CCOC(=O)c1nn(-c2ccc3c(c2)OCO3)cc1O,-144*
CCOC(=O)Cc1csc(NC(=O)/C=C\c2ccccc2Cl)n1,-194*
COc1c(OC(C)=O)ccc(/C=C/c2ccc3cccc(OCc4ccccc4)c3n2)c1[N+](=O)[O-],-129*
SMILES,aSyn UTR act
NCCOc1ccc(C23CC4CC(CC(C4)C2)C3)cc1,81
CCOc1cccc(C(=O)NC(=S)Nc2ccccc2)c1,-184*
Cc1nc(NC(=O)c2ccccc2)sc1-c1csc(Nc2cccc(F)c2)n1,-81*
CCNc1oc(/C=C/c2ccc(OCC)cc2)nc1C#N,-188*
O=C(Cc1cccs1)N/N=C/C(Cl)=C/c1ccccc1,-192*
O=C(Cc1ccccc1)N/N=C/C=C/c1ccccc1[N+](=O)[O-],-83*
N/C(=N\OC(=O)c1ccncc1)c1cccc([N+](=O)[O-])c1,-70*
COc1cccc(C(=O)N=c2sc3cc(S(C)(=O)=O)ccc3n2C)c1,-127*
CCN1CCc2nc(NC(=O)c3ccc4c(c3)OCCO4)sc2C1,-83*
Cc1ccc(CSc2nnc(SCC(=O)N/N=C/c3ccc(C(=O)O)cc3)s2)cc1,70
S=C(c1ccc(-c2ccccc2)cc1)N1CCOCC1,64
Cn1c(CCNC(=O)c2cccs2)nnc1SCC(=O)Nc1nc(-c2ccccc2)cs1,-73*
CCc1ccc(/C=C2\SC(=S)N(CCCC(=O)Nc3ccccn3)C2=O)cc1,73
O=C(/C=C\Nc1ccc(Cl)cn1)c1ccc(Br)cc1,-165*
COc1ccc(N=C2S/C(=C\c3ccc(N4CCOCC4)o3)C(=O)N2CCc2c[nH]c3ccccc23)cc1,-113*
COc1cc(NC(=O)c2ccccc2)cc(OC)c1,-131*
CCC(c1nnc(SCc2nc3ccccc3s2)n1Cc1ccccc1)N(C)C (stereo unspecified),-101*
CCOC(=O)c1cnc(SCc2cccc(C)c2)nc1N,-89*
C[n+]1c2n(c3ccccc31)N=C(c1cc(C(C)(C)C)c(O)c(C(C)(C)C)c1)CS2,68
COc1ccc(-c2nnc(SCc3nc4ccccc4c(=O)[nH]3)o2)cc1,-70*
O=C(Nc1ccc2nccnc2c1)c1cnccn1,-79*
CCN(CC)CCN1C(=O)C(=O)/C(=C(/O)c2cnn(-c3ccccc3)c2C)C1c1ccc(C)o1 (stereo unspecified),-77*
CC(C)(C)C(=O)NC(=S)Nc1ccccc1F,-72*
c1ccc(-c2ccc(-c3nc(-c4ccccn4)no3)cc2)cc1,147
Cc1nc2ccc(NC(=O)c3ccc([N+](=O)[O-])cc3)cc2[nH]1,-106*
SMILES,aSyn UTR act
COCCOC(=O)c1[nH]c2c(c1C)C(=O)CC(c1ccccc1)C2 (stereo unspecified),78
COCC1CCN(C(=O)c2cc(COc3cc(C)c(Cl)c(C)c3)on2)C1 (stereo unspecified),-91*
Cc1cc(C)nc(Sc2ccc3nnnn3n2)n1,-72*
CC(=O)Nc1sc(NC(=O)c2ccc(Cl)cc2)nc1-c1cccs1,-73*
Cc1ccc(C(=O)NC(=S)Nc2cccc3nsnc23)cc1,-100*
COC(=O)Cn1c(=NC(=O)c2ccc(Cl)s2)sc2cc(C)ccc21,-184*
CCC(=O)Nc1ccc2c(c1)ncn2-c1ccc(C)cc1,-77*
CNc1nc(-c2ccc(Cl)cc2)cs1,-204*
COc1ccccc1C(=O)O/N=C(\N)c1ccccc1Cl,-139*
CCn1c(=N)n(CC(=O)c2cccc([N+](=O)[O-])c2)c2ccccc21,-83*
CCN(CC)CCCNC(=O)c1sc2nc(-c3ccc(F)cc3)cn2c1C,-108*
Cn1c(-c2ccc3nc(N)sc3c2)nc2cc(N)ccc21,-72*
CCc1c(C)nc(SCC(=O)c2cccs2)c(C#N)c1C,-269*

# Screening data from PubChem BioAssay.
